Test results from PubChem BioAssay AID1671202 (University of Kansas High Throughput Screening Laboratory, 2021).
Where “and” joins values, the source holds several entries; their conditions need not be identical. Equal entries are not always repeated. Hit rate of the full screen: of about 190,000 compounds, about 6,900 (3.6%) were called active. For the sample, actives were picked, then their nearest neighbours and some compounds at random. Values without a mark were called inactive. Rule as the data show it: active = inhibition above about 50%; inactive = the rest.

Molecular target: Huntingtin (Homo sapiens) (UniProt P42858)
Sequence (P42858 whole entry, looked up, stated change not applied): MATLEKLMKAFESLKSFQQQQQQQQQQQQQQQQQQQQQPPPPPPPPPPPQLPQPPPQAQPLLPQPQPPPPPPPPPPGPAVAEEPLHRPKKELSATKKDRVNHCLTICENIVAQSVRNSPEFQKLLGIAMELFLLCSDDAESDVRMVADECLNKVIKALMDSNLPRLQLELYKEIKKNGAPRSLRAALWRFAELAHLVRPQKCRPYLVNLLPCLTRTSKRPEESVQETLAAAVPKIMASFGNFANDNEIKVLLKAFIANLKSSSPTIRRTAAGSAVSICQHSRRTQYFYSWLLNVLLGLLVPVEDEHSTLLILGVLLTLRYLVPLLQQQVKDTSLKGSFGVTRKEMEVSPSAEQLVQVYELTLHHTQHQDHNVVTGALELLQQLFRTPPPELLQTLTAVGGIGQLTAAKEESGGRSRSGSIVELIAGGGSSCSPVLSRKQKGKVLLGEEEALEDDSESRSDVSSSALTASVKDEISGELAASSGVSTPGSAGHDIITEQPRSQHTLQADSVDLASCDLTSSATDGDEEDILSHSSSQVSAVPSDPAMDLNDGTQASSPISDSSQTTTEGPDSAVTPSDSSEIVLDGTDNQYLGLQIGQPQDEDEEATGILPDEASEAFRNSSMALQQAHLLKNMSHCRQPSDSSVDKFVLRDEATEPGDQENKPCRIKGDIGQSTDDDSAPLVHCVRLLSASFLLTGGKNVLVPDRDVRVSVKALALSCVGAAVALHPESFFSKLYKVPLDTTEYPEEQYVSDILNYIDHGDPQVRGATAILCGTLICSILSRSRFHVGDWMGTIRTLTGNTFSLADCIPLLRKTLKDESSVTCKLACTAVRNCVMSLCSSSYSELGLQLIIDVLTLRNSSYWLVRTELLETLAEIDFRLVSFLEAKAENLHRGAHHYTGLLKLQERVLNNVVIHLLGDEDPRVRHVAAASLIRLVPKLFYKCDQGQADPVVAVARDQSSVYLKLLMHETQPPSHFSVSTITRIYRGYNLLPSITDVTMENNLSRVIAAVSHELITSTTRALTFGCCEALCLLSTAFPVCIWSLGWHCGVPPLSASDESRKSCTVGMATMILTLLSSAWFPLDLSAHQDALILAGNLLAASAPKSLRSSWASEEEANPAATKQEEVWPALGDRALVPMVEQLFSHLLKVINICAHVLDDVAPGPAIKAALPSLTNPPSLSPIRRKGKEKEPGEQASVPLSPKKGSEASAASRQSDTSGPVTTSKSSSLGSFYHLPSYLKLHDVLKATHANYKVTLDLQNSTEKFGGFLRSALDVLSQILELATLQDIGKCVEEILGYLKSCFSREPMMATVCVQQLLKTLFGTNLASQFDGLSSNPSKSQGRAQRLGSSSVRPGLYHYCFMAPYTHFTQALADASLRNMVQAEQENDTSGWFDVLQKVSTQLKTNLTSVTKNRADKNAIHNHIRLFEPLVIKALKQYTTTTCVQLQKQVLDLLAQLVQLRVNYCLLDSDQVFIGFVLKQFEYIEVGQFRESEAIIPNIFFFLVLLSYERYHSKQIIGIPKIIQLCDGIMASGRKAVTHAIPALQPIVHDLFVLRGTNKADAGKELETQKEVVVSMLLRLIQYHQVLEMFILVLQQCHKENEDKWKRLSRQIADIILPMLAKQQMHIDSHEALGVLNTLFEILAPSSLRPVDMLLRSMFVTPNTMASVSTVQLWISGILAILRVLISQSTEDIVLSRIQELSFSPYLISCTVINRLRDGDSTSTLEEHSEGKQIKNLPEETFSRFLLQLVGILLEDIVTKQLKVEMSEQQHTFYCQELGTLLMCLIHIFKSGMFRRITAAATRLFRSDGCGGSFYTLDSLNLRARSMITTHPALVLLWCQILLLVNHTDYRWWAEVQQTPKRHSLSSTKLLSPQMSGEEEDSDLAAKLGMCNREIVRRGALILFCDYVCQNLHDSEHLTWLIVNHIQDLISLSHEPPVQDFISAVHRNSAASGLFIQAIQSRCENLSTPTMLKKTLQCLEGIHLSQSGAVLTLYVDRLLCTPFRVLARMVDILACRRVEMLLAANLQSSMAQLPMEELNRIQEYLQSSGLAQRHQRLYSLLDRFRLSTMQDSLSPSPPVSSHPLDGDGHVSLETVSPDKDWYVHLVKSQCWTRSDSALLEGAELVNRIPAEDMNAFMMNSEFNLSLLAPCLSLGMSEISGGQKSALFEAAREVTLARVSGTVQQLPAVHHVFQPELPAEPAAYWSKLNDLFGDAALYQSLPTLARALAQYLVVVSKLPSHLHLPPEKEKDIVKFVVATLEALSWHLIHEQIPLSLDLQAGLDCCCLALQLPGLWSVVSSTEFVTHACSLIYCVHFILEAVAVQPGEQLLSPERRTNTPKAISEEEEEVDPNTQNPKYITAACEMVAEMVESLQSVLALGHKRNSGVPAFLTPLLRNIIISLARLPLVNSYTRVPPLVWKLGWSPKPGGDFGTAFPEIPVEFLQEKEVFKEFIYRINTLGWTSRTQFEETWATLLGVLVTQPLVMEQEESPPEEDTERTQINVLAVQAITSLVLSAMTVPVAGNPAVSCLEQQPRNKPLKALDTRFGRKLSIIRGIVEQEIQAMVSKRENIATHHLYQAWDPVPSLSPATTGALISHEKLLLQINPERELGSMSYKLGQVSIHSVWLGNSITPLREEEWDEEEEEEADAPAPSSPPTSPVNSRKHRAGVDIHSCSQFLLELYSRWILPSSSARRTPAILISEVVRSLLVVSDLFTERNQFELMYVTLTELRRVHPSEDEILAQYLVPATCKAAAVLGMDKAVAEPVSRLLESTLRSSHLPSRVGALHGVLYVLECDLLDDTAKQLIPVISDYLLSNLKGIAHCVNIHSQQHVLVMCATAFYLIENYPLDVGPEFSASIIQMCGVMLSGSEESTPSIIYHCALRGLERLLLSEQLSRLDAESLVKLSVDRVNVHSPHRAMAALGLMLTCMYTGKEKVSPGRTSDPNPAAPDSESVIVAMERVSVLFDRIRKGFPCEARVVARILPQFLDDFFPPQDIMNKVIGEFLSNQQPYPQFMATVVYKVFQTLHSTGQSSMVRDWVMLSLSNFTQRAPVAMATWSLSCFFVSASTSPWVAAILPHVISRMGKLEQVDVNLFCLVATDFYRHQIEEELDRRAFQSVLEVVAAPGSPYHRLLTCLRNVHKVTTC
Assay: mutant huntingtin-calmodulin interaction inhibitors – biochemical, AlphaScreen, primary screen (AID 1671202);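 also: 0% = both proteins with DMSO and 100% = one protein alone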
Settings: AlphaScreen His-mHTT/GST-CaM binding, luminescence; at 15 µM, hits give high values

Which inhibition does the source give for `O=C(NC1CC1)C1CCN(c2nc3ccc(-c4ccccc4)nc3s2)CC1` here?
Its inhibition is 0.8%.

For `CC(C)n1c(C2CCN(C(=O)C3(c4ccccc4)CC3)C2)nc2ccncc21` (centres undefined), which inhibition is on record?
Its inhibition is 1.58%.

`COc1ccccc1NC(=O)Cn1nnc(-c2ccccc2F)n1` was tested. Which inhibition did it give?
Its inhibition is -2.8%.

For `COc1cc(NC(=O)C2CN(C(=O)c3ccncc3)CC23CCCCC3)cc(OC)c1` (centres undefined), which inhibition is on record?
The inhibition was 87.6% (active).

How did the inhibition turn out when `COCCCN1COc2ccc3c(=O)c(Oc4ccc(OC)cc4)coc3c2C1` was run?
The inhibition was -5.5% and 3.6%.

Which inhibition does the source give for `COC(=O)C1CN(CC(C)C)CCS(=O)(=O)N1Cc1ccc(F)cc1` (centres undefined) here?
The inhibition was 7.2%.

For `O=C(c1ccco1)N1CCCC(c2nncn2-c2ccccc2)C1` (centres undefined), which inhibition is on record?
The inhibition was 8.27%.

How did the inhibition turn out when `C=CCNC(=O)C(=O)NCc1ccccn1` was run?
Its inhibition is -1.5%.

Which inhibition does the source give for `N=C1S/C(=C\c2ccc(-c3ccccc3[N+](=O)[O-])o2)C(=O)N1c1ccc2c(c1)OCO2` here?
Its inhibition is 26%.

With `CN(C)c1ccc(CCCNC(=O)C23CC4CC(CC(C4)C2)C3)cc1` as the compound, how does the inhibition read?
Its inhibition is 1.3%.

For `COc1ccc(CN(CC(=O)NCCc2ccccc2)S(=O)(=O)c2cccnc2)cc1`, which inhibition is on record?
Its inhibition is -5.6%.

`CNC(=O)c1ccc2c(c1SC)C(=O)c1ccccc1C2=O` was tested. Which inhibition did it give?
Its inhibition is -3%.

`CCCc1ccc(OCC(=O)c2ccc(O)c(C)c2O)cc1` was tested. Which inhibition did it give?
Its inhibition is 80.4% (active).

How did the inhibition turn out when `Cc1cc(C(=O)N2CCC(CCOc3ccc(F)cc3)CC2)no1` was run?
The inhibition was -3.47%.

For `CN(Cc1cn(Cc2ccc(C(F)(F)F)cc2)nn1)C1CN(Cc2cn(Cc3ccc(C(F)(F)F)cc3)nn2)S(=O)(=O)C1` (centres undefined), which inhibition is on record?
Its inhibition is 10.9%.

Which inhibition does the source give for `O=C(CSC1=Nc2ccccc2C2=NC(Cc3ccccc3)C(=O)N12)NC1CCCCC1` (centres undefined) here?
The inhibition was 39%.

Which inhibition does the source give for `CC(C)C(=O)Nc1c2c(nn1-c1ccc(Cl)cc1)CSC2` here?
The inhibition was -5%.

Which inhibition does the source give for `N#C/C(=C\c1ccc(O)cc1)c1nc(-c2ccc(Cl)cc2)cs1` here?
Its inhibition is 58.9% (active).

For `COc1cc(/C=C2\C(C)=C(C#N)c3nc(N)c(C#N)c(C)c32)ccc1O`, which inhibition is on record?
Its inhibition is 60% (active).

With `COc1ccc(C=C2Oc3cc(OC(C)=O)ccc3C2=O)c(OC)c1OC` as the compound, how does the inhibition read?
The inhibition was 16.2%.

With `COc1cc(/C=C2/C(=O)N(c3ccc(Cl)c(Cl)c3)N=C2C)cc(Br)c1O` as the compound, how does the inhibition read?
Its inhibition is 75% (active).

Which inhibition does the source give for `COc1ccc(C2C(=C(O)c3ccc(Cl)cc3)C(=O)C(=O)N2CCCN(C)C)c(OC)c1` (centres undefined) here?
The inhibition was -4.4%.

How did the inhibition turn out when `Cc1c(Cl)cccc1NC(=O)c1ccc(F)c(S(=O)(=O)N2CCCC2)c1` was run?
Its inhibition is 3%.

How did the inhibition turn out when `Cc1ccc(CCNC(=O)c2cc3n(n2)CCCN(Cc2ccc(Cl)cc2)C3=O)cc1` was run?
Its inhibition is 27.7%.
